# Rows were chosen to be rich in hits. Some 1.3% of all compounds tested hit in one or more screens of this group.
# m-calpain inh – blocks pig calpain II enzyme activity; purified calpain II, fluorogenic peptide substrate, 30 min; inhibition, % at 16 µM; actives 0.37% (n = 220,000);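 active = inhibition above about 50%, limit read from the data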
# PERK inhibitor – blocks human PERK kinase | CHO PERK-DD fusion, SEAP luminescence translation reporter | inhibition, % at 5.6 µM | actives 0.17% (n = 220,000);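 active = inhibition above the mean inhibition of all tested compounds plus 3 SD, set separately per screening campaign, cut at about 2.9% in these data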;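 note: PERK kinase domain activated by AP20187 dimerizer at 100 nM; 0% = DMSO with dimerizer and 100% = rapamycin at 8.4 µM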
# S1P4 agonist – agonists of human S1P4 receptor | O95977 | activation, % at 4.98 µM | actives 0.35% (n = 220,000) | S1P4-expressing cell line, agonist reporter assay; in the data active = activation above about 11%;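 note: 0% = DMSO vehicle and 100% = reference agonist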
# S1P3 antag – blocks the human S1P3 receptor; Q99500; CHO S1P3 NFAT-BLA reporter, FRET fluorescence, antagonist mode; actives 0.27% (n = 170,000); inhibition, % at 4.98 µM;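 active = inhibition above the plate cutoff, the mean inhibition of test wells on that plate plus 3 SD, cut at about 28% in these data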;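 note: cells challenged with S1P at its EC80 of 0.8 µM; blue over green emission ratio from cleaved BLA substrate after 4 h stimulation; 0% = S1P-stimulated wells and 100% = unstimulated DMSO-only wells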
# Target sequence (Q99500 whole entry, looked up): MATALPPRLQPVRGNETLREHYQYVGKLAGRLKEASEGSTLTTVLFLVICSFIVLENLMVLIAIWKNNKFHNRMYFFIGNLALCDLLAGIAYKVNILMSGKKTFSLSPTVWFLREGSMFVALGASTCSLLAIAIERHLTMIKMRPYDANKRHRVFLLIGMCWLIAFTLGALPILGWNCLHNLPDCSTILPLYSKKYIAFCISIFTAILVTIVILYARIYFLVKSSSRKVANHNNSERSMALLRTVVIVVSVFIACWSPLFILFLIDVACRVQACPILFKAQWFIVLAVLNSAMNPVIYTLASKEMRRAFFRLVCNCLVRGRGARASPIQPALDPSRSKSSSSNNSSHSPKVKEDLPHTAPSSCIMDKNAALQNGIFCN
# S1P4 antagonist – antagonists of human S1P4 receptor; O95977; S1P4-expressing cells, antagonist mode, reporter read-out; inhibition, % at 4.98 µM; actives 0.26% (n = 220,000); AID 1510; in the data active = inhibition above about 29%;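 note: 0% = wells stimulated with agonist and 100% = vehicle wells without agonist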
# S1P4 antag conf – human S1P4 antagonism, confirmation | AID 1524 | inhibition, % at 4.98 µM | actives 71% (n = 520) | shares compounds with S1P4 antagonist | S1P4-expressing cell line, antagonist mode, reporter read-out; in the data active = inhibition above about 30%
# S1P1 antag – counter-screen for S1P4 antagonists: antagonists of human S1P1 | shares compounds with S1P4 antagonist | cell-based S1P1 antagonist counterscreen, inhibition | inhibition, % at 4.98 µM | actives 37% (n = 520); in the data active = inhibition above about 40%;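 note: receptor stimulated with S1P near its EC80; 0% = agonist stimulated wells and 100% = vehicle only wells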
# * = called active by the depositor; x = no result given.
SMILES,m-calpain inh,PERK inhibitor,S1P4 agonist,S1P3 antag,S1P4 antagonist,S1P4 antag conf,S1P1 antag
O=[N+]([O-])c1cn(Cc2ccc(Cl)cc2)cn1,-2,0,2,x,1,x,x
O=C(CSCCc1ccccn1)Nc1ccccn1,15,2,0,1,7,x,x
CSc1ccc(/C=N/NC(=O)c2ccccc2Cl)cc1,-13,1,0,20,3,x,x
COc1ccc(NC(=O)/C(Cl)=C(/Cl)S(=O)Cc2ccccc2)cn1 (stereo not drawn),20,0,-3,x,91*,123*,68*
CCc1nc2ccc(C(=O)NCc3ccco3)cc2nc1CC,-11,0,-1,4,1,x,x
Cc1ccnc(N2C(=O)c3cccc4c([N+](=O)[O-])ccc(c34)C2=O)c1,-131,1,1,x,105*,115*,133*
CCc1cc(CN2CCOCC2)c(NC(=O)c2ccccc2)s1,-4,0,0,-2,-7,x,x
O=C(OCn1ncc(Br)c(Br)c1=O)c1c(F)cccc1F,-31,-2,-2,x,59*,116*,12
CN(C)c1ccc(C(=O)c2ccc(N(C)C)c3ccccc23)cc1,5,-1,-1,x,34*,50*,60*
Cc1cc(C(F)(F)F)nc(SCc2ccc(C(=O)O)o2)n1,-26,2,0,-48,10,x,x
Cc1ccc(SCCNC(=S)Nc2cc(C)cc(C)c2)cc1,52*,1,-2,x,5,x,x
COc1ccccc1C(=O)NCCc1c(C)[nH]c2c(C)ccc(F)c12,13,1,6,-3,0,x,x
CCOC(=O)C(=CNc1ccc2c(c1)CCN2C(C)=O)C(=O)OCC,7,-1,0,9,4,x,x
C=CCn1c(SCc2nc3ccccc3c(=O)[nH]2)nc2scc(C3CC3)c2c1=O,-26,-1,2,-12,-1,x,x
O=C(Nc1cccc2ccccc12)/C(Cl)=C/c1ccccc1,58*,0,-1,x,61*,68*,17
Cc1cc(Nc2ccccc2)nc2cc(O)ccc12,-14,0,0,-15,92*,81*,41*
Cc1ccc(C(=O)NCc2nnc(SCC(=O)NC(C)c3ccccc3)n2C)cc1 (stereo not drawn),25,0,2,-6,7,x,x
CCc1ccc(OCC(=O)N/N=C\c2ccco2)c([N+](=O)[O-])c1,-8,1,1,1,-2,x,x
CCOC(=O)COc1cccc2c(=O)n(CC(=O)NCc3ccccc3)ccc12,-4,0,1,17,27,x,x
O=C(Oc1ccc(Br)cc1C(=O)/C=C/c1ccccc1F)c1ccco1,x,0,1,x,41*,94*,34
O=C(NCc1ccco1)c1ccc2c(c1)CCO2,9,0,-1,-12,30*,3,-1
O=C(Nc1ccc2c(c1)OCO2)N1CCOCC1,8,0,1,-5,-20,x,x
Cc1cc([N+](=O)[O-])nn1CCCC(=O)Nc1cc(Oc2ccc(F)cc2)cc([N+](=O)[O-])c1,5,0,3,-11,6,x,x
O=[N+]([O-])c1ccc(Cl)c(C2Nc3cccc4cccc(c34)N2)c1,6,-2,0,x,59*,1,19
C=CCCOc1ccccc1C(N)=O,12,2,0,2,11,x,x
SMILES,m-calpain inh,PERK inhibitor,S1P4 agonist,S1P3 antag,S1P4 antagonist,S1P4 antag conf,S1P1 antag
Cc1ccc(C(C)C)c(OC/C(O)=C(\C#N)c2nc3ccccc3[nH]2)c1,-7,-1,1,-10,-14,x,x
NS(=O)(=O)c1ccc(NCc2cc(Cl)ccc2OCc2ccc(F)cc2)cc1,17,0,2,-9,-28,x,x
COc1cccc(OCCNc2cc(N3CCOCC3)ccc2[N+](=O)[O-])c1,22,-1,-2,-1,-3,x,x
COc1ccc(/C=N/NC(=O)c2ccco2)cc1OCc1ccccc1,4,1,-1,9,8,x,x
O=C1C2C3C=CC(C3)C2C(=O)N1c1ccc(Cc2ccncc2)cc1 (stereo not drawn),13,0,0,x,-16,x,x
O=C(/C=C/c1cccc(Cl)c1)c1nc2ccccc2[nH]1,-16,-1,0,x,56*,104*,10
CC(=O)Cn1ncc(Br)c(Br)c1=O,-8,1,-2,-6,33*,111*,51*
C#CCOc1ccc(C2C3=C(COC3=O)Nc3cc4c(cc32)OCO4)cc1OC (stereo not drawn),-45,0,0,13,38*,39*,80*
Cc1cccc(-c2noc(CN(C(=O)c3ccc4c(c3)OCO4)C(C)C)n2)c1,21,1,0,-1,-7,x,x
Oc1ccc2ccccc2c1N=Nc1ccccn1,8,-1,-4,x,50*,78*,83*
CCOc1ccc(NC(=O)Nc2cc(OCC(F)(F)F)cc(OCC(F)(F)F)c2)cc1,-4,1,-2,9,90*,113*,-26
O=[N+]([O-])c1ccc(-n2nnnc2-c2ccccc2)c([N+](=O)[O-])c1,25,0,-3,6,35*,53*,31
CC(C)c1cccc(C(C)C)c1NC(=S)Nc1cccc(Cl)c1,7,0,3,6,-8,x,x
Oc1ccccc1C1CC(c2cccs2)=NC(c2ccc(Cl)cc2)N1 (stereo not drawn),1,0,0,-6,46*,21,12
NS(=O)(=O)c1ccc(NC(=O)C(=O)NCCC(=O)O)cc1,-15,1,1,-4,1,x,x
CC[C@@H](C)[C@H](NC(=O)OC(C)(C)C)c1nnc(S(=O)(=O)Cc2cc(C)ccc2C)o1,9,0,-4,-7,57*,105*,35
COc1ccc(/C=C/C(=O)c2c(O)c(OC)c3occc3c2OC)cc1,-18,-1,2,-5,34*,52*,18
Cc1sc2ncnc(SC(C)C(=O)N3c4ccccc4Sc4ccccc43)c2c1C (stereo not drawn),-42,1,0,-4,-3,x,x
COc1ccc(/C=C(\NC(=O)c2ccccc2)C(=O)NC2CCS(=O)(=O)C2)cc1 (stereo not drawn),-23,1,0,6,4,x,x
O=C1c2cccc3c([N+](=O)[O-])ccc(c23)C(=O)N1Cc1cccnc1,-465,1,2,7,72*,95*,42*
CC(=O)Nc1ccccc1C(=O)C(=O)Nc1ccc(C(=O)NCC2CCCO2)cc1 (stereo not drawn),11,0,1,6,-28,x,x
COc1ccc(/C=N/Nc2nn3cnnc3c3ccccc23)cc1,49,1,2,2,30*,-9,-7
